Structures are written as SMILES. Out of some 300,000 compounds screened, about 37,000 (12%) were called active. This excerpt belongs to a sample that is enriched for actives. Unmarked numbers belong to inactive results. No stated cut-off is given here; in the data, active means max response mostly above about 13% (no sharp cut-off); inactive means mostly below about 14%.

The experiment can be described thus: Cycloheximide Counterscreen for Small Molecule Inhibitors of Shiga Toxin. Further: read at 38.3 µM for the half of the compounds with a filed dose; 0% is about no effect. As to conditions: cell reporter, cycloheximide protein synthesis inhibition counterscreen; hits give high values.
`COc1ccc(CNC(=O)CN(C(=O)c2csnn2)c2cnc3ccccc3c2)cc1`: the max response was -1.99%.
On to `CCOC(=O)c1ccc(NC(=O)CNC(=O)c2ccco2)cc1`, for which the max response is -0.716%.
Under `Cn1nc(-c2ccccc2)c(-c2nc(-c3ccc(Cl)cc3)no2)c1Cl` stands 7.15%; under `Cc1ccc(O)c(/C=N/NC(=O)COc2ccc3c(C)cc(=O)oc3c2)c1`, -8.1%; under `Cc1c(CN2CCC(n3nccc3NC(=O)CCc3ccccc3)CC2)cnn1C`, 0.463%.
With `COc1ccc(Nc2ncnc3ccc(Br)cc23)c(OC)c1`, the max response is 26.7% (active).
Under `CCOc1cccc(C(=O)Nc2cnn(Cc3ccccc3)c2)c1` stands 8.38%; under `CCCCC[C@H]1CN(C2CCCCC2)C(=O)[C@@H]1CC(=O)NCc1ccc(OC)cc1`, -1.9%; under `COc1ccc(OC)c(CNC(=O)CCc2nc(-c3cccs3)no2)c1`, -2.6%.
As for `Cc1ccccc1N1CCN(Cc2nc(Cc3ccccc3F)no2)CC1`, the figure is -1.36%; as for `OC(c1ccc(Cl)cc1)C(CN1CCOCC1)c1ccccc1` (stereo unspecified), -2.76%.
As for `CC(C)NS(=O)(=O)c1ccc(NC(=O)c2cccnc2)cc1`, the figure is -3.02%; as for `N/C(=N\OC(=O)c1ccc([N+](=O)[O-])cc1)c1ccccn1`, 42.7% (active).
With `CCOc1ccc(OCc2ccc(C(=O)Nc3cccc(C)n3)o2)cc1`, the max response was 21.2% (active).
With `CCOC(=O)c1nn(-c2cccc(C)c2)cc1C(=O)c1ccccc1`, the max response was 43.2% (active).
`CCOc1ccc(CC(=O)Nc2ccc(S(=O)(=O)Nc3cc(C)on3)cc2)cc1OCC`: the max response was -4.07%.
In the case of `COc1ccc(CN2CC(C(=O)NCCc3ccc(Cl)cc3)CC2=O)cc1` (stereo unspecified), the max response is -3.25%.
As for `O=C(Cc1ccccc1)NCc1ccc(F)cc1`, the figure is 42.5% (active); as for `Cc1cc2[nH]ncc2cc1NC(=S)NC(=O)c1ccccc1`, 16.5% (active).
Turning to `Cc1cccc(C(=O)Nc2ccc(C(=O)N/N=C/c3cccc(C)n3)cc2)c1`, the max response is 5.54%.
Under `Cc1[nH]c2ccc(C(=O)N3CCN(C)CC3)cc2c1C` stands 28% (active); under `CCn1c(SCC(=O)N(C)C2CCS(=O)(=O)C2)nnc1-c1cccs1` (stereo unspecified), -1.86%; under `CCOc1ccc(NC(=O)C2CCN(C(=O)N3CCOc4ccccc43)CC2)cc1`, -1.22%.
As to `NC(=O)COc1ccc(NC(=O)c2ccccc2-c2ccccc2)cc1`, the max response was -2.28%.
As for `COCC(=O)Nc1c(C(=O)N2CCCC2)oc2ccccc12`, the max response was 9.66%.
As for `CCn1cc(/C=C(\NC(=O)c2cc(OC)c(OC)c(OC)c2)C(=O)N2CCN(C)CC2)c2ccccc21`, the figure is -3.51%; as for `Cc1cc(N/C=C\C(=O)c2ccc(Cl)c(Cl)c2)no1`, 11.9% (active); as for `Cc1ccc(-c2csc(-c3c[nH]c4ccccc34)n2)cc1`, 52.5% (active).
Regarding `O=C(N/N=C/c1cc([N+](=O)[O-])ccc1O)/C(=C\c1cccs1)NC(=O)c1ccccc1`, the max response is -1.19%.
For the molecule `CC(=NCc1ccc2c(c1)OCO2)C1=C(O)c2ccccc2C1=O`, the max response is 14.2% (active).
In the case of `COc1cc(NC(=O)COc2ccccc2Cl)ccc1NC(=O)C(C)C`, the max response is 0.487%.
Under `Cc1ccc(NC(=O)CN(C)C(=O)COC(=O)C(C)(C)Oc2ccc(Cl)cc2)cc1` stands -3.38%; under `COC(=O)c1c(C)c(C)nc(N)c1C#N`, 5.15%.
Under `CC(=O)NN1C(=O)c2ccccc2NC1c1ccccc1` (stereo unspecified) stands -3.65%.
Regarding `O=[N+]([O-])c1ccccc1/C=C/CN1CCCC(CO)C1` (stereo unspecified), the max response is -1.17%.
Regarding `O=C(/C=C/NNC(=O)c1cccc(Br)c1)c1ccccc1`, the max response was 22.3%.
As for `O=C(Cn1c(-c2cncs2)nc2ccccc21)NC1CCCC1`, the figure is -2.22%; as for `CC(C)S(=O)(=O)c1csc(NC(=O)Nc2ccc(Cl)cc2)c1Cl`, 17.4% (active); as for `COc1ccc(NC(=O)CC(NC(C)c2ccccc2)C(=O)O)cc1` (stereo unspecified), -3.91%.
As for `c1ccc(NCc2cccc3ccccc23)nc1`, the figure is 9.29%.
Consider `COc1nnc(-c2ccc(C)c(S(=O)(=O)N(C)C)c2)c2ccccc12`, for which the max response was 0.699%.
Turning to `CCn1c(=O)c(=O)[nH]c2c(=O)oc3ccc(S(=O)(=O)Nc4ccc(OC)cc4)cc3c21`, the max response is -4.34%.
Under `COc1ccc(-c2cn(-c3ccc(OC)cc3)c(=S)[nH]2)cc1` stands 37.9% (active); under `O=C(CCc1c[nH]c2ccccc12)NCCOc1ccccc1`, 25.1%.
Consider `COc1cccc(NC(=O)CN(C)C(C)C(=O)Nc2ccc(C#N)cc2)c1` (stereo unspecified), for which the max response was 11.8%.
Consider `COc1ccc(S(=O)(=O)N2CCC(C(=O)NCCC(=O)NCc3cccc(OC)c3)CC2)cc1`, for which the max response was -2.91%.
As for `COc1cc(NC(=O)NCC2CCN(Cc3ccc(C)cc3)CC2)cc(OC)c1OC`, the max response is -2.97%.
As for `CCOc1ccccc1NS(=O)(=O)c1cc2c3c(c1)C(C)C(=O)N3CCC2` (stereo unspecified), the max response was -3.18%.
Consider `CCN(CC)c1ccc([N+](=O)[O-])c2cccnc12`, for which the max response is 0.792%.
As for `CCCC1=Nc2cc(C(=O)NCCN3CCCC3)ccc2Sc2ccccc21`, the figure is -5.31%; as for `O=C(NCCCN1CCCC1=O)C(=O)NCC1OCCN1S(=O)(=O)c1ccc(Br)cc1` (stereo unspecified), 0.895%.
Regarding `Cc1ccc(CN(CC(=O)NCC2CCCO2)S(=O)(=O)c2ccc(C)cc2)cc1` (stereo unspecified), the max response was -1.68%.
Consider `Cc1ccc(S(=O)(=O)N(CC(O)CN2CCCCC2)c2cccc([N+](=O)[O-])c2)cc1` (stereo unspecified), for which the max response is -3.71%.
Under `CCN(CC)CCCNC(=O)c1c(O)c2cc(F)cc3c2n(c1=O)C(C)CC3` (stereo unspecified) stands -7.23%.
For `Oc1ccc2ccccc2c1N=Nc1nccs1`, the max response was 11.4%.
As for `Cc1ccc(Oc2ccc(N)cc2)cc1`, the figure is 14.2% (active).
As to `O=S(=O)(NC1CCCCC1N1CCCCC1)c1ccc(Cl)cc1` (stereo unspecified), the max response was -6.15%.
In the case of `O=C(COc1cccc(F)c1)Oc1ccc(C(=O)c2ccccc2)cc1`, the max response is 15.6%.
For `CCc1nc(C)cn1S(=O)(=O)c1cc([N+](=O)[O-])ccc1Cl`, the max response is -1.54%.
On to `COc1ccc(-c2n[nH]c3c2CN(C(=O)c2ccc(F)cc2)CC3)cc1`, for which the max response was 9.17%.
As for `CCOC(=O)C1CCCN(Cc2nc(N)nc(Nc3ccc(C)cc3)n2)C1` (stereo unspecified), the figure is 0.836%.

For the origin of these results see PubChem BioAssay AID2314 (National Center for Advancing Translational Sciences (NCATS), 2010).
